Values without a mark were called inactive. Calls of active or inactive are those of the source. The call rests on the fitted dose curve; in most records, active means well fitted cell-killing curve with a large enough effect in the repeat runs; inconclusive means weak or mixed curves, or effect the other way; inactive means flat fitted curve, though single readings scatter.
On the % scale 0 is the no-effect control and ±100 the full control effect.

This experiment is described as follows: qHTS assay to identify small molecule HDAC inhibitors - cell viability counter screen (AID 1259365). Further: nearly all actives have a fitted effect of over 50% in size. To be noted: HCT-116 viability, CellTiter-Glo ATP luminescence, 2 h; series mostly up to 92.4 µM. A digest of the protocol: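 Counter screen in wild-type HCT-116 cells: compounds dissolved in DMSO are pin-transferred onto overnight-plated cells and left 2hr at 37C. ATP-based CellTiter-Glo luminescence then measures viable cells.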
Take `CC(C)c1ccccc1`: the compound was classed as inactive. For `CC(C)CCCCCCc1ccc(OCCOCCO)cc1`, the outcome was inactive.

For the compound `Cc1ccsc1C(=CCCN1CCC[C@@H](C(=O)O)C1)c1sccc1C`, the compound was classed as inactive. Still for that read-out and setting: then `Cc1ncc(CO)c(CN)c1O`, with “inactive”; and `CC(CNC1CCCCC1)OC(=O)c1ccccc1` (stereo not drawn), with “inactive”; and `COc1ccc(S(=O)(=O)Nc2nnc(CC(C)C)s2)cc1`, with “inactive”.

Regarding `Cn1cnc2c(F)c(Nc3ccc(Br)cc3Cl)c(C(=O)NOCCO)cc21`, the compound was classed as inactive. As for `CO[C@@]1(NC(=O)CSCC#N)C(=O)N2C(C(=O)O)=C(CSc3nnnn3C)CS[C@@H]21`, the outcome was inactive.

For the compound `C[C@@H]1CN(c2c(F)c(F)c3c(=O)c(C(=O)O)cn(C4CC4)c3c2F)C[C@H](C)N1`, the activity change, negative = cytotoxicity is -3.08% [at 19 µM].

In the case of `CC(=O)N(CC(O)CN(C(C)=O)c1c(I)c(C(=O)NCC(O)CO)c(I)c(C(=O)NCC(O)CO)c1I)c1c(I)c(C(=O)NCC(O)CO)c(I)c(C(=O)NCC(O)CO)c1I` (stereo not drawn), the result was inactive. In the case of `CC(C)(C)c1cccc(O)c1`, the outcome was inactive. Still for that read-out and setting: then `C[C@@H](N)C(=O)O`, with “inactive”; and `CCC(=O)O[C@]1(C(=O)SCF)[C@H](C)C[C@H]2[C@@H]3C[C@H](F)C4=CC(=O)C=C[C@]4(C)[C@@]3(F)[C@@H](O)C[C@@]21C`, with “inactive”; and `Cc1c(C(=O)NCCO)[n+](=O)c2ccccc2n1[O-]`, with “inactive”. For the compound `C=Cc1ccccc1`, the call was inactive. Consider `CCCNC(C)C(=O)Nc1c(C)csc1C(=O)OC` (stereo not drawn), for which the call was inactive. For the compound `CCN(CC)CCNC(=O)COc1ccc(Cl)cc1`, the result was inactive. As for `CC(=O)OC(C)OC(C)=O`, the compound was classed as inactive. As for `CN(C)Cc1ccccc1`, the result was inactive.

As to `O=c1oc2c(O)c(O)cc3c(=O)oc4c(O)c(O)cc1c4c23`, the activity change, negative = cytotoxicity was 2.83% [at 19 µM]. As for `Cc1cc(S(=O)(=O)O)c(N)cc1Cl`, the call was inactive.

For `O=c1[nH]c(=O)n([C@H]2C[C@H](O)[C@@H](CO)O2)cc1C(F)(F)F`, the call was inactive. For `CC1=C2[C@H](/C=C(\C)C(=O)O)CC[C@@H](C)[C@H]2CC1`, the call was inactive. Still for that read-out and setting: the same measure for `Nc1cccc(S(=O)(=O)O)c1`: “inactive”; for `FC(F)(F)C(F)(F)C(F)(F)C(F)(F)C(F)(F)C(F)(F)C(F)(F)C(F)(F)Br`: “inactive”. Still for that read-out and setting: then `N#CSCC(=O)O`, with “inactive”; and `CC(=O)O[C@H]1CC[C@@]2(C)C(=CC[C@@H]3[C@@H]2CC[C@]2(C)C(C(C)=O)=CC[C@@H]32)C1`, with “inactive”; and `CCCC(CCC)(C(=O)OCC)C(=O)OCC`, with “inactive”.

As to `CC(Oc1c(Cl)cccc1Cl)C1=NCCN1` (stereo not drawn), the outcome was inactive. On the same count and under the same terms, then `CC1=C(CC(=O)O)c2cc(F)ccc2/C1=C\c1ccc(S(C)(=O)=O)cc1`, with “inactive”. On to `OCCN(CCO)c1ccccc1`, for which the call was inactive. Take `CCN(CC)CC1CCCCN1CC(=O)N1c2ccccc2C(=O)Nc2cccnc21` (stereo not drawn): the outcome was inactive. The same measure, in the same setting: the same measure for `COC(C)CCO` (stereo not drawn): “inactive”; for `COC(=O)C(C)O` (stereo not drawn): “inactive”.

Take `O=Cc1ccc(O)c(O)c1O`: the call was inactive.

Consider `CN1CCN(N)CC1`, for which the compound was called inactive. With `CN1CCN(C2=Nc3cc(F)ccc3Cc3ccccc32)CC1`, the call was inactive. Take `CC1(O)CSC(C)(O)CS1` (stereo not drawn): the result was inactive.

These data come from PubChem BioAssay (Tox21).
